The values below come from PubChem BioAssay (NCATS).

Values joined by “and” are separate entries in the source; they are usually repeats but may differ in a detail not shown here. Equal values may be shown once. Active and inactive are the calls of the source. The call rests on the fitted dose curve.

The first test can be described thus: qHTS drug screen for cell cycle checkpoint inhibitors in PARPi-resistant BRCA-mutant ovarian cancer cell lines. (AID 1963452). The note with it: PEO1/OlaR viability, CellTiter-Glo luminescence, 96 h; stronger effect = lower value. Put shortly:
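PEO1, PEO4 and PEO1/OlaR ovarian cancer cells, 600 per well, exposed 96 h at 37C to a dilution series. Viability read by CellTiter-Glo luminescence, normalized to DMSO and empty wells; activity summarized as Z-AUC.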
For orientation: qHTS replaces the single test concentration by a dilution series.
Consider `O=C(O)c1ccc(O)c2ncccc12`, for which the Z-AUC is 1.08 (inactive).
Turning to `CC(/C=C1\SC(=S)N(CC(=O)O)C1=O)=C\c1ccccc1`, the Z-AUC is 1.25 (inactive).
`COc1ccnc2[nH]cc(C(=O)C(=O)N3CCN(C(=O)c4ccccc4)C[C@H]3C)c12`: the Z-AUC is 1.3 (inactive).
Still for that read-out and setting: then `COc1ccc(-n2cnc3cc(C(=O)N4CCCCC4)ccc32)cc1`, with 0.871 (inactive).
Same read-out and setting: then `CCC1CCCCN1C(=O)n1ncc(C(O)(c2ccccc2)c2ccccc2)n1` (stereo unspecified), with 0.1 (inactive).
Still for that read-out and setting: then `O=C(/C=C/c1ccc2ccc(C(F)(F)F)cc2n1)c1ccncc1`, with -0.632 (inactive).
Turning to `C[C@H]1CC2[C@@H]3CCC4=CC(=O)C=C[C@]4(C)[C@@]3(F)[C@@H](O)C[C@]2(C)[C@@]1(O)C(=O)CO` (stereo partly specified), the Z-AUC is -1.28 (inactive).
On to `CN(Cc1ccccc1)C(=O)c1ccc(S(=O)(=O)Nc2ccccc2)cc1`, for which the Z-AUC is -0.829 (inactive).
The same measure, in the same setting: the value for `Cc1c(CN2CCN(C(=O)[C@H](C)O)CC2)sc2c(N3CCOCC3)nc(-c3cnc(N)nc3)nc12` was 0.0318 (inactive).
Same read-out and setting: then `CN(CCOc1ccc(C[C@H](Nc2ccccc2C(=O)c2ccccc2)C(=O)O)cc1)c1ccccn1`, with 0.115 (inactive) and 0.904 (inactive).
The same measure, in the same setting: then `CC(=O)N1c2ccc(-c3ccc(C(=O)O)cc3)cc2[C@H](Nc2ccc(Cl)cc2)C[C@@H]1C`, with -0.689 (inactive).
For the compound `Cc1ccc(-n2c(C)cc(-c3nnc4n3CCCCC4)c2C)cc1`, the Z-AUC was 1.28 (inactive).
Same read-out and setting: the value for `COc1nc(N)nc2c1ncn2C1OC(CO)C(O)C1O` (stereo unspecified) was -0.613 (inactive); that for `C/C(=N\NC(=O)c1cccc(S(=O)(=O)N2CCOCC2)c1)c1cc(Cl)ccc1O` was -1.37 (inactive) and -1.59 (inactive).
`CNc1nc(-c2ccc3c(N)n[nH]c3c2)cc(N2C[C@@H](C(=O)NC3CCCCC3)CC[C@H]2C)n1`: the Z-AUC is -1.31 (inactive).
On the same count and under the same terms, then `Cn1cc(/C=C2\C(=O)Nc3cccnc32)c2ccccc21`, with 1.01 (inactive).
Same read-out and setting: then `C[C@@H]1CC(=O)Nc2cccc(-c3cnn(C(C)(C)C)c3)c2N1`, with -0.505 (inactive); and `O=C(CCCc1ccc2cccnc2n1)NCc1cc(-c2ccc(F)c(C(F)(F)F)c2)no1`, with -0.51 (inactive).
Still for that read-out and setting: then `Cc1cccc(/C=N/Nc2cc(N3CCOCC3)nc(OCCc3ccccn3)n2)c1`, with 0.655 (inactive); and `NS(=O)(=O)c1ccc(Cc2c(-c3cccc(-c4ccccc4)c3)nn(-c3nc(C(=O)O)cs3)c2CC2CC2)cc1`, with -1.08 (inactive); and `C[C@H]1[C@H](C)CC[C@]2(C(=O)O)CC[C@]3(C)C(=CC[C@@H]4[C@@]5(C)CC[C@H](O)C(C)(C)[C@@H]5CC[C@]43C)[C@H]12`, with 0.556 (inactive).
Consider `COc1ccc([C@@H](O)[C@@H](C)Oc2ccc([C@H]3O[C@H](c4ccc(O[C@H](C)[C@H](O)c5ccc(OC)c(OC)c5)c(OC)c4)[C@H](C)[C@H]3C)cc2OC)cc1OC`, for which the Z-AUC is -1.98 (inactive).
On the same count and under the same terms, the value for `CN(C)C[C@@H]1CCn2cc(c3ccccc32)C2=C(C(=O)NC2=O)c2cn(c3ccccc23)CCO1` was 0.756 (inactive); that for `COc1cc2nccc(Oc3ccc(NC(=O)c4cn(C(C)C)c(=O)n(-c5ccc(F)cc5)c4=O)cc3F)c2cc1OC` was -0.766 (inactive).
`C[C@H](NC(=O)CCC(F)(F)F)C(=O)N[C@@H]1C(=O)N(CCO)c2ncccc2-c2ccccc21`: the Z-AUC is -0.268 (inactive).
On the same count and under the same terms, then `C[C@H](CCC(=O)O)[C@H]1CC[C@H]2[C@@H]3[C@@H](O)C[C@@H]4C[C@H](O)CC[C@]4(C)[C@H]3CC[C@]12C`, with 0.396 (inactive); and `Clc1cccc(-c2ccc(-c3nnc(CCCc4ccc5cccnc5n4)o3)cc2)c1`, with 1.61 (inactive); and `C=C1CCC2[C@](C)(CO)C(O)CC[C@]2(C)C1C/C=C1/C(=O)OCC1O` (stereo partly specified), with 0.689 (inactive).
The same measure, in the same setting: then `Cc1c(-c2cnccn2)ssc1=S`, with -0.037 (inactive); and `CC1(C(=O)O)CCC2(C)CCC3(C)C(=CC(=O)C4C5(C)CCC(OC6OC(C(=O)O)C(O)C(O)C6OC6OC(C(=O)O)C(O)C(O)C6O)C(C)(C)C5CCC43C)C2C1` (stereo unspecified), with -0.447 (inactive).

Staying with this test, now noted: PEO1/OlaR viability, CellTiter-Glo luminescence, 96 h; measured here: PEO1 parental Z-AUC; stronger effect = lower value.
With `O=C(O)c1ccc(O)c2ncccc12`, the Z-AUC amounted to 0.983.
On the same count and under the same terms, the value for `O=C(/C=C/c1cccnc1)NCCCCC1CCN(C(=O)c2ccccc2)CC1` was -2.84; that for `CC(/C=C1\SC(=S)N(CC(=O)O)C1=O)=C\c1ccccc1` was 1.33; that for `COc1ccnc2[nH]cc(C(=O)C(=O)N3CCN(C(=O)c4ccccc4)C[C@H]3C)c12` was 1.05.
With `COc1ccc(-n2cnc3cc(C(=O)N4CCCCC4)ccc32)cc1`, the Z-AUC is 0.696.
For the compound `CCC1CCCCN1C(=O)n1ncc(C(O)(c2ccccc2)c2ccccc2)n1` (stereo unspecified), the Z-AUC amounted to 0.47.
Regarding `O=C(/C=C/c1ccc2ccc(C(F)(F)F)cc2n1)c1ccncc1`, the Z-AUC is -0.753.
Still for that read-out and setting: the value for `C[C@H]1CC2[C@@H]3CCC4=CC(=O)C=C[C@]4(C)[C@@]3(F)[C@@H](O)C[C@]2(C)[C@@]1(O)C(=O)CO` (stereo partly specified) was -0.45.
Same read-out and setting: the value for `CN(Cc1ccccc1)C(=O)c1ccc(S(=O)(=O)Nc2ccccc2)cc1` was -0.00385.
With `Cc1c(CN2CCN(C(=O)[C@H](C)O)CC2)sc2c(N3CCOCC3)nc(-c3cnc(N)nc3)nc12`, the Z-AUC turned out to be 0.386.
On the same count and under the same terms, then `CN(CCOc1ccc(C[C@H](Nc2ccccc2C(=O)c2ccccc2)C(=O)O)cc1)c1ccccn1`, with 0.442 and 0.488.
Take `CC(=O)N1c2ccc(-c3ccc(C(=O)O)cc3)cc2[C@H](Nc2ccc(Cl)cc2)C[C@@H]1C`: the Z-AUC is -0.385.
The same measure, in the same setting: the value for `Cc1ccc(-n2c(C)cc(-c3nnc4n3CCCCC4)c2C)cc1` was 1.19; that for `COc1nc(N)nc2c1ncn2C1OC(CO)C(O)C1O` (stereo unspecified) was -0.445.
As for `C/C(=N\NC(=O)c1cccc(S(=O)(=O)N2CCOCC2)c1)c1cc(Cl)ccc1O`, the Z-AUC was -1.95 and -1.28.
Consider `CNc1nc(-c2ccc3c(N)n[nH]c3c2)cc(N2C[C@@H](C(=O)NC3CCCCC3)CC[C@H]2C)n1`, for which the Z-AUC amounted to 0.449.
Still for that read-out and setting: then `Cn1cc(/C=C2\C(=O)Nc3cccnc32)c2ccccc21`, with 0.388.
Still for that read-out and setting: the value for `C[C@@H]1CC(=O)Nc2cccc(-c3cnn(C(C)(C)C)c3)c2N1` was -0.577.
Turning to `O=C(CCCc1ccc2cccnc2n1)NCc1cc(-c2ccc(F)c(C(F)(F)F)c2)no1`, the Z-AUC was -0.432.
On the same count and under the same terms, then `Cc1cccc(/C=N/Nc2cc(N3CCOCC3)nc(OCCc3ccccn3)n2)c1`, with 0.0151; and `NS(=O)(=O)c1ccc(Cc2c(-c3cccc(-c4ccccc4)c3)nn(-c3nc(C(=O)O)cs3)c2CC2CC2)cc1`, with -0.77; and `C[C@H]1[C@H](C)CC[C@]2(C(=O)O)CC[C@]3(C)C(=CC[C@@H]4[C@@]5(C)CC[C@H](O)C(C)(C)[C@@H]5CC[C@]43C)[C@H]12`, with 0.879.
Same read-out and setting: the value for `COc1ccc([C@@H](O)[C@@H](C)Oc2ccc([C@H]3O[C@H](c4ccc(O[C@H](C)[C@H](O)c5ccc(OC)c(OC)c5)c(OC)c4)[C@H](C)[C@H]3C)cc2OC)cc1OC` was -3.67; that for `CN(C)C[C@@H]1CCn2cc(c3ccccc32)C2=C(C(=O)NC2=O)c2cn(c3ccccc23)CCO1` was 0.389; that for `COc1cc2nccc(Oc3ccc(NC(=O)c4cn(C(C)C)c(=O)n(-c5ccc(F)cc5)c4=O)cc3F)c2cc1OC` was -0.766.
Still for that read-out and setting: the value for `C[C@H](NC(=O)CCC(F)(F)F)C(=O)N[C@@H]1C(=O)N(CCO)c2ncccc2-c2ccccc21` was 0.166; that for `C[C@H](CCC(=O)O)[C@H]1CC[C@H]2[C@@H]3[C@@H](O)C[C@@H]4C[C@H](O)CC[C@]4(C)[C@H]3CC[C@]12C` was 1.43.
On to `Clc1cccc(-c2ccc(-c3nnc(CCCc4ccc5cccnc5n4)o3)cc2)c1`, for which the Z-AUC amounted to 1.52.
The same measure, in the same setting: the value for `C=C1CCC2[C@](C)(CO)C(O)CC[C@]2(C)C1C/C=C1/C(=O)OCC1O` (stereo partly specified) was -0.31; that for `Cc1c(-c2cnccn2)ssc1=S` was 0.595; that for `CC1(C(=O)O)CCC2(C)CCC3(C)C(=CC(=O)C4C5(C)CCC(OC6OC(C(=O)O)C(O)C(O)C6OC6OC(C(=O)O)C(O)C(O)C6O)C(C)(C)C5CCC43C)C2C1` (stereo unspecified) was 1.94.
